Screening results as filed in PubChem BioAssay.
The list is not random: actives were taken first. Their share in the collection is about 10%.
12-hLO inh: qHTS Assay for Inhibitors of 12-hLO (12-human lipoxygenase). Polyunsaturated fatty acid lipoxygenase ALOX12 (Homo sapiens), P18054. purified 12-hLO, xylenol orange hydroperoxide absorbance. Potency, µM (doses to about 57.1 µM), most hits filed as inhibitors. actives 0.12% (n = 150,000). AID 1452, 2008; active means well fitted inhibition curve with a large enough effect; inconclusive means small, poorly fitted or top-dose-only effect; further: nearly all actives have a fitted effect of over 55% in size
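Purified human 12hLO (150 nM final) was preincubated with compounds for 15 min at room temperature in 25 mM Hepes pH 7.0, 0.01% Triton X-100, then reacted with 40 uM arachidonic acid for 30 min. Hydroperoxide was detected with ferrous iron/xylenol orange.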
LMNA splice mod: qHTS Assay for Modulators of Lamin A Splicing. HeLa LMNA splicing GFP/RFP minigene ratio, 48 h. Potency, µM (titrated, usually from 46.1 µM), hits mostly inhibitors. actives 0.01% (n = 200,000); active means well fitted inhibition curve with a large enough effect in the signal ratio, with a control signal flat, not every such curve was filed as active; inconclusive means small, poorly fitted or top-dose-only effect, or effect the other way, or a change in a side signal; the % refers to the signal ratio
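Read-out is the ratio of GFP to DsRed2 object intensity, acquired by 488 nm laser-scanning cytometry on HeLa lamin A-EGFP minigene reporter cells. Compound incubation 48 hrs at 37 °C in Opti-MEM with 2% FBS; DMSO 0.5% final.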
HPGD block: qHTS Assay for Inhibitors of HPGD (15-Hydroxyprostaglandin Dehydrogenase); AID 894, 2007; actives 4.3% (n = 150,000); Potency, µM, actives largely listed as inhibitors; purified HPGD, NADH fluorescence kinetic, PGE2 substrate
Target sequence (P15428 whole entry, looked up): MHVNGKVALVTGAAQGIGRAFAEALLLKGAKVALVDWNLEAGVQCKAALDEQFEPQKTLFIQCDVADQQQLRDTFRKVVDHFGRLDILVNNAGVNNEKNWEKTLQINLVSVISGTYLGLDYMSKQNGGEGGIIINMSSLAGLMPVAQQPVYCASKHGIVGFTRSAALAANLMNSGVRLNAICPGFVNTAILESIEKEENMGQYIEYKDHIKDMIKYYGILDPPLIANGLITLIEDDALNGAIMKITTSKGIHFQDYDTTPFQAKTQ
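20 nM HPGD preincubated 15 min at room temperature with compound in 50 mM Tris-HCl pH 8, 0.01% Tween 20. Started with 1 mM NAD+ and 30 uM prostaglandin E2; NADH fluorescence (360/450 nm) read 5 times over 30-s intervals, last minus first.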
PNC assembly inh: High Content Assay for Compounds that inhibit the Assembly of the Perinucleolar Compartment; activity change (PNC), negative = inhibition, % at 10 µM; actives 3.1% (n = 140,000); PC3M PTB-GFP, PNC prevalence imaging, 16 h; hits give low values; AID 2417, 2010;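 active means readout at or below -70, meaning at least 70% loss of cells showing the perinucleolar compartment, a nuclear body marking cancer cells; inconclusive means readout between -30 and a set limit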
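Compounds are pinned in duplicate onto adhered PC3M cells stably expressing GFP-tagged PTB and incubated 16 h at 37 C. Cells are then fixed, nuclei stained with Hoechst, and PNC-positive cells counted.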
ALDH1A1 inh: qHTS Assay for Inhibitors of Aldehyde Dehydrogenase 1 (ALDH1A1) | Potency, µM (series often up to 75.3 µM), hits mostly inhibitors | Aldehyde dehydrogenase 1A1 (Homo sapiens), P00352 | Purified ALDH1A1, NADH fluorescence, propionaldehyde substrate | actives 7.3% (n = 220,000) | AID 1030, 2008
A number is an active result; i = inactive; ? = inconclusive; nt = no result given; [ ] = remark or other dose. Unless noted, the call rests on the fitted dose curve; in most records, active means well fitted inhibition curve with a large enough effect (not every such curve was filed as active); inconclusive means small, poorly fitted or top-dose-only effect, or another doubt; inactive means no such curve, though single readings can be large or run the other way.

SMILES	12-hLO inh	LMNA splice mod	HPGD block	PNC assembly inh	ALDH1A1 inh
Cc1ccc(Cc2c(C)nc3nc(SCC(=O)NCc4ccco4)nn3c2C)cc1	i	?	i	?	i
O=[N+]([O-])c1ccc(Cl)c(CNc2ncnc3c2ncn3[C@@H]2CCCCO2)c1	i[11.4 µM]	nt	3.55µM	nt	i[13.5 µM]
O=C(O)c1cc2c([nH]c1=O)CCCC2	i	i	?	i	?
COc1ccc(/C=N/NC(=O)CN2CCSCC2)cc1C	i	i	i	i	10µM
Cn1c(=O)c2c(nc(CN3CCN(C(=O)c4ccco4)CC3)n2Cc2ccc(F)cc2)n(C)c1=O	i	i	i	i	20µM
COc1cc2[nH]c(=S)nc(NCc3cccs3)c2cc1OC	nt	i	nt	nt	11µM
CC(NC(=O)Nc1ccc(O)cc1)(C(F)(F)F)C(F)(F)F	i	i	i	-100	i
CCOC(=O)c1c(C)[nH]c(C)c1C(=O)CSc1nc2ccccc2c(=O)n1-c1ccc(Cl)cc1	i	?	i	?	?
CCCCCC1CC(CC(=O)O)C(=O)O1 (centres undefined)	i	i	i	i	i
CC1(C)CC(=O)C(C(c2cccc(O)c2O)C2C(=O)CC(C)(C)CC2=O)C(=O)C1	i[11.4 µM]	nt	i	nt	i[13.5 µM]
O=C(Nc1cccc(Cl)c1Cl)c1ccc2c(c1)N(Cc1cccc(Cl)c1)C(=O)c1ccccc1S2=O (centres undefined)	nt	i	nt	nt	nt
Cc1ccc2cc(C(c3nnnn3C3CCCC3)N3CCN(c4ccc(F)cc4)CC3)c(=O)[nH]c2c1 (centres undefined)	i	i	i	i	11.2µM
O=C(O)CCCn1nc(C(F)(F)F)c2c1CCCCC2	i	i	i	-92	?
O=C1CC(c2ccco2)CC(O)=C1C=NCCN1CCN(C2CC(=O)N(c3ccccc3)C2=O)CC1 (centres undefined)	i	i	i	-100	?
C1OCOCO1	i	?	i	nt	i
Cc1cc(C)c2cc(C)c(SCC(=O)NCc3ccco3)nc2c1	nt	i	nt	nt	14µM
Cn1c(Sc2ccc(C(=O)O)cc2[N+](=O)[O-])nnc1-c1ccccc1	nt	i	nt	nt	i
CN(C)c1ccc(C(CNC(=O)c2c(F)cccc2Cl)N2CCOCC2)cc1 (centres undefined)	nt	i	nt	nt	nt
CCCn1cc(SCC(=O)NCc2ccco2)c2ccccc21	i	i	18µM	i	?
CCCCCCSc1nnc2[nH]c(=O)cc(N)n12	i	i	11µM	i	i
COc1ccc(S(=O)(=O)NCCc2c(C)nn(C)c2Oc2ccccc2)cc1	i	?	i	i	0.631µM
S=c1[nH]nc(-c2ccc3ccccc3n2)n1Cc1ccccc1	i	?	11µM	i	i
CCN(CC)S(=O)(=O)c1cccc(NC(=O)C2SC(=Nc3ccc(C)cc3C)C(C(=O)NCC3CCCO3)=C2N)c1 (centres undefined)	i	i	i	?	i
C/C(=N\NC(=O)CSc1nc2ccccc2s1)c1ccco1	i	?	i	?	2.8µM
CC(/C=N/n1c(-c2cccnc2)n[nH]c1=S)=C\c1ccccc1	i	i	3.2µM	i	?
SMILES	12-hLO inh	LMNA splice mod	HPGD block	PNC assembly inh	ALDH1A1 inh
Cc1ccccc1OC1C=CC(c2ccccc2)OC1CO (centres undefined)	nt	nt	nt	nt	i[13.5 µM]
Cn1c(=O)c2c(nc(N3CCNCC3)n2Cc2ccccc2Cl)n(C)c1=O	nt	nt	nt	nt	i
O=C(N/N=C\c1ccc([N+](=O)[O-])s1)c1cncc(Br)c1	i	?	i	-102	i
CCNC(=S)N/N=C/c1cccc(OCc2c(F)cccc2Cl)c1	?	?	i	i	i
CCC(C)Sc1nc2c(c(=O)[nH]c(=O)n2C)n1CCc1ccccc1 (centres undefined)	i	?	i	i	?
COc1cc(C2=NOC(C(=O)N3CCCc4ccccc43)C2)cc(OC)c1OC (centres undefined)	i	i	i	?	?
Cc1ccccc1NC(=O)Cn1c(=O)oc2cc(Br)ccc21	nt	i	nt	nt	nt
Cc1nn(C)c(C(=O)NNC(=S)NCc2ccco2)c1Cl	i	i	35µM	i	i
Cc1cc(NC(=O)CN2C(=O)CC(c3ccco3)Sc3ccccc32)no1 (centres undefined)	i	?	i	i	14µM
COc1ccccc1N(C(=O)CN1C(=O)c2ccccc2S1(=O)=O)C(C(=O)NCC1CCCO1)c1ccc(F)cc1 (centres undefined)	i	?	i	i	?
O=C(CSc1nc2cc(S(=O)(=O)N3CCOCC3)ccc2o1)NC1CCCc2ccccc21 (centres undefined)	i	?	8.9µM	?	2.2µM
CCN1C(=O)NC2=C(C(=O)c3ccccc32)C1c1ccccc1F (centres undefined)	i	i	i	?	0.32µM
Cn1c(SCC(=O)c2ccc3c(c2)OCCO3)nnc1C1CC1	i	i	i	?	20µM
COc1ccccc1CNC(=O)C(CC(C)C)N1Cc2ccccc2C1=O (centres undefined)	nt	i	nt	nt	nt
O=C(Nc1ccc(C2CC2(Cl)Cl)cc1)c1ccccc1Br (centres undefined)	i	?	16µM	i	i
c1ccc(-c2nnc(CSc3nnc(-c4cccs4)o3)o2)cc1	i	i	15.8µM	i	?
CSc1ncccc1C(=O)OCc1ccc(COC(=O)c2cccnc2SC)cc1	i	i	i	-108	i
O=C(CN1CCOCCOCCOCC1)Nc1ccccc1	i	i	i	i	?
Cc1ccc(CN2C(=O)CCC2C(=O)NC2CCCC2)cc1 (centres undefined)	i	i	i	i	i
O=C1N=c2ccccc2=C1c1c(O)n(-c2cccc(F)c2)[nH]c1=O	i	i	5.6µM	i	25µM
COc1cc(NC(=O)CN2CCN(c3ccccc3F)CC2)cc(OC)c1	i	i	i	?	22µM
c1ccc(N2CCN(c3nc4cc5c(cc4s3)OCO5)CC2)cc1	i	i	?	i	20µM
COc1cc(OC)cc(C(=O)NC2CCN(Cc3nnnn3Cc3cccs3)CC2)c1	i	i	i	i	13µM
CCOC(=O)Cn1c(=O)n(CC2CCCO2)c2nc(-c3ccc(CC)cc3)nc(C(N)=O)c21 (centres undefined)	nt	i	nt	nt	nt
Clc1ccc(-c2nnc3n2CCCC3)cc1	i	i	i	i	i
COc1ccc(-n2c(Cc3cccn3C)nnc2SCC(=O)Nc2ccc(C)cc2)cc1	i	i	i	?	?
Cc1ccc(C2(C)NC(=O)N(CC(=O)NCCC3=CCCCC3)C2=O)cc1 (centres undefined)	i	i	i	i	i
O=C(NCCc1ccccc1)C1c2ccccc2C(=O)N1Cc1cccs1 (centres undefined)	nt	nt	nt	nt	13µM
COc1ccc(CN(C2CCCC2)S(=O)(=O)c2ccc(-n3cnnn3)cc2)cc1OC	i	?	i	i	1.8µM
CCOC(=O)c1sc(NC(=O)c2cccc(S(=O)(=O)N3CCN(C)CC3)c2)cc1C	i	?	25µM	i	?
